The source of these data is publication PMC5540273 (PLoS ONE, 2017).

Test systems include GRK7; GSK3A; GSK3B; HCK; HIPK1; HIPK2; HIPK3; HIPK4; HPK1; HUNK; ICK; IGF1R; INSRR; INSR; IRAK1; IRAK3.
Common to all, as to conditions: concentration: 1 μM, replicates: in singlicate; n = 1
The subject of a further assay is T1, HASPIN.
T1 construct: gene GSG2

The subject of a further assay is T2, IKK-alpha.
T2 construct: gene CHUK

The test system of a further assay is T3, IKK-beta.
T3 construct: gene IKBKB

In a further assay the test system is T4, IKK-epsilon.
T4 construct: gene IKBKE
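Note: KINOMEscan kinase panel screen.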

Consider `Cc1cccc(-c2cc(Nc3ccncc3)c3ccccc3n2)n1` [GSK223675], for which the “%Inh” value is 0% in the assay with GRK7; 17% in the assay on GSK3A; 12% in the assay on GSK3B; 0% in the assay on HASPIN; 0% with HCK; 0% in the assay on HIPK1. The “%Inh” value with HIPK2 came to 0%; in the assay on HIPK3 it was 5%; in the assay with HIPK4 it was 0%; with HPK1 it was 12%; in the assay on HUNK it was 0%; with ICK, 11%. The “%Inh” value turned out to be 0% in the assay with IGF1R; 0% in the assay on IKK-alpha; 0% in the assay with IKK-beta; 36% in the assay on IKK-epsilon; 0% with INSRR; 14% in the assay on INSR. The “%Inh” value with IRAK1 is recorded as 15%; with IRAK3, 0%.
In the case of `COc1cccc(-c2cc(-c3c[nH]nc3-c3ccccn3)ccn2)c1` [GW680338], the “%Inh” value in the assay with GRK7 worked out at 0%; in the assay on GSK3A, 3%; in the assay on GSK3B, 8%; in the assay with HASPIN, 23%; with HCK, 0%; in the assay with HIPK1, 11%. Besides, the “%Inh” value stood at 10% with HIPK2; 22% in the assay on HIPK3; 21% in the assay with HIPK4; 25% with HPK1; 71% with HUNK; 0% with ICK. In addition, the “%Inh” value with IGF1R is recorded as 6%; with IKK-alpha it was 2%; with IKK-beta, 0%; in the assay on IKK-epsilon, 0%; in the assay on INSRR, 0%; with INSR, 0%. Besides, the “%Inh” value with IRAK1 worked out at 13%; with IRAK3, 0%.
Regarding `NC(=O)c1nnc2ccccc2c1N`, the “%Inh” value in the assay with GRK7 was 0%; in the assay on GSK3A it was 5%; in the assay with GSK3B it was 24%; with HASPIN, 73%; in the assay on HCK, 0%; in the assay on HIPK1, 45%. The “%Inh” value in the assay with HIPK2 is reported as 50%; with HIPK3, 37%; with HIPK4 it was 4%; in the assay on HPK1, 0%; in the assay on HUNK it was 0%; in the assay on ICK, 13%. Moreover, the “%Inh” value stood at 0% with IGF1R; 27% in the assay on IKK-alpha; 35% in the assay on IKK-beta; 0% in the assay on IKK-epsilon; 12% in the assay on INSRR; 29% with INSR. Moreover, the figures for the “%Inh” value in the assay on IRAK1 and in the assay on IRAK3 were 54% and 19%, respectively.
As for `CS(=O)(=O)c1ccc(-c2nc3n(c2-c2ccncc2)CCC3)cc1` [SKF-105942], the “%Inh” value with GRK7 is listed as 0%; with GSK3A it was 0%; in the assay with GSK3B it was 10%; in the assay with HASPIN, 0%; in the assay on HCK it was 0%; in the assay with HIPK1, 0%. Besides, the “%Inh” value came to 0% in the assay with HIPK2; 8% in the assay on HIPK3; 0% in the assay with HIPK4; 37% in the assay on HPK1; 27% in the assay with HUNK; 100% with ICK. In addition, the “%Inh” value was found to be 0% with IGF1R; 0% in the assay on IKK-alpha; 0% in the assay on IKK-beta; 0% with IKK-epsilon; 0% with INSRR; 16% in the assay with INSR. Moreover, the “%Inh” value was 1% in the assay on IRAK1 and 0% with IRAK3.
As to `O=C(O)COc1ncnc2cc(-c3ccc4[nH]ncc4c3)sc12`, the “%Inh” value in the assay with GRK7 is recorded as 0%; in the assay on GSK3A, 25%; with GSK3B it was 27%; in the assay with HASPIN, 41%; in the assay with HCK it was 14%; in the assay with HIPK1, 45%. In addition, the “%Inh” value came to 47% in the assay with HIPK2; 47% with HIPK3; 38% with HIPK4; 7% in the assay with HPK1; 18% in the assay with HUNK; 31% in the assay with ICK. In addition, the “%Inh” value in the assay on IGF1R is 0%; with IKK-alpha, 28%; in the assay on IKK-beta, 19%; in the assay with IKK-epsilon, 4%; in the assay on INSRR, 19%; with INSR, 0%. The “%Inh” value was 29% in the assay with IRAK1 and 38% with IRAK3.
With `Cc1cc(-c2ccc3c(c2)CC[C@@H](N[C@@H](C)c2ccccc2)C3)cnc1N.Cl` [GW412617], the “%Inh” value stood at 0% in the assay on GRK7; 0% in the assay on GSK3A; 6% in the assay on GSK3B; 0% with HASPIN; 0% in the assay with HCK; 0% with HIPK1. Moreover, the “%Inh” value is given as 6% in the assay with HIPK2; 12% in the assay on HIPK3; 6% in the assay with HIPK4; 55% in the assay on HPK1; 0% with HUNK; 0% with ICK. Besides, the “%Inh” value in the assay with IGF1R is listed as 0%; in the assay on IKK-alpha it was 0%; in the assay with IKK-beta, 0%; in the assay with IKK-epsilon, 0%; with INSRR, 31%; in the assay with INSR it was 17%. Besides, the “%Inh” value with IRAK1 was 76%; in the assay on IRAK3, 2%.
`Cl.O=C(Nc1cccc(-c2nn3ncccc3c2-c2ccnc(Nc3cccnc3)n2)c1)c1c(F)cccc1F` [GSK312879]: the “%Inh” value in the assay with GRK7 is 0%; with GSK3A, 48%; with GSK3B, 25%; with HASPIN, 0%; in the assay with HCK, 52%; with HIPK1, 0%. Further, the “%Inh” value in the assay on HIPK2 is given as 0%; with HIPK3 it was 11%; in the assay on HIPK4 it was 0%; in the assay on HPK1 it was 31%; in the assay on HUNK it was 0%; in the assay on ICK, 10%. The “%Inh” value with IGF1R was found to be 25%; in the assay with IKK-alpha it was 30%; in the assay on IKK-beta it was 31%; in the assay on IKK-epsilon it was 0%; with INSRR, 9%; in the assay with INSR it was 11%. In addition, the “%Inh” value in the assay on IRAK1 is on record as 28%; in the assay on IRAK3, 0%.
`CC(=O)Nc1nc2cnc(Nc3cc(NC(=O)c4cccc(CCC#N)c4)ccc3C)nc2s1`: the “%Inh” value in the assay on GRK7 was determined as 6%; in the assay with GSK3A it was 0%; in the assay on GSK3B, 0%; in the assay on HASPIN it was 21%; with HCK, 21%; in the assay with HIPK1 it was 15%. Moreover, the “%Inh” value with HIPK2 was 20%; in the assay on HIPK3 it was 6%; with HIPK4, 5%; in the assay on HPK1, 0%; in the assay with HUNK, 0%; in the assay with ICK, 0%. In addition, the “%Inh” value is on record as 0% in the assay on IGF1R; 10% in the assay with IKK-alpha; 0% in the assay on IKK-beta; 33% with IKK-epsilon; 0% with INSRR; 34% with INSR. Also, the figures for the “%Inh” value in the assay with IRAK1 and in the assay on IRAK3 were 19% and 21%, respectively.
For `C[C@@H]1CCCCN1c1cc(-c2ccc3c(N)n[nH]c3c2)nc(N)n1` [GSK2258759], the “%Inh” value in the assay with GRK7 is 0%; in the assay on GSK3A, 3%; with GSK3B, 3%; in the assay with HASPIN it was 14%; with HCK, 0%; in the assay with HIPK1, 0%. The “%Inh” value was found to be 0% with HIPK2; 14% in the assay on HIPK3; 0% in the assay on HIPK4; 28% with HPK1; 0% in the assay with HUNK; 11% in the assay with ICK. In addition, the “%Inh” value in the assay with IGF1R was 4%; in the assay with IKK-alpha it was 0%; in the assay with IKK-beta, 7%; in the assay with IKK-epsilon, 43%; in the assay on INSRR, 0%; in the assay on INSR, 6%. Moreover, the “%Inh” value with IRAK1 was 4%; in the assay with IRAK3, 0%.
As to `Cc1csc(-c2nc(Nc3ccncc3)c3ccccc3n2)n1` [GW869640], the “%Inh” value with GRK7 amounted to 17%; with GSK3A it was 0%; in the assay on GSK3B it was 46%; in the assay with HASPIN it was 87%; in the assay with HCK it was 23%; with HIPK1 it was 7%. Further, the “%Inh” value in the assay on HIPK2 is recorded as 23%; with HIPK3 it was 36%; in the assay with HIPK4, 7%; in the assay on HPK1 it was 3%; in the assay with HUNK, 0%; with ICK it was 33%. Besides, the “%Inh” value in the assay on IGF1R is given as 14%; in the assay on IKK-alpha, 48%; with IKK-beta it was 41%; in the assay on IKK-epsilon it was 0%; with INSRR, 11%; in the assay on INSR, 2%. In addition, the results for the “%Inh” value in the assay on IRAK1 and with IRAK3 were 12% and 0%, respectively.
In the case of `Cc1ccccc1-n1cnc2c(N)ncnc21` [SKF-97510], the “%Inh” value is 0% with GRK7; 1% in the assay on GSK3A; 0% with GSK3B; 0% in the assay on HASPIN; 0% in the assay on HCK; 0% in the assay on HIPK1. For the same molecule, the “%Inh” value with HIPK2 amounted to 0%; in the assay with HIPK3 it was 0%; in the assay with HIPK4, 0%; with HPK1, 0%; in the assay with HUNK, 1%; in the assay on ICK, 0%. Moreover, the “%Inh” value in the assay on IGF1R, in the assay on IKK-alpha, with IKK-beta, with IKK-epsilon, in the assay with INSRR and with INSR was 0% throughout. Besides, the “%Inh” value in the assay with IRAK1 and in the assay with IRAK3 was 0% each time.
For the molecule `Cn1ccc2ncnc(Oc3ccc(Nc4nc5ccccc5[nH]4)cc3)c21`, the “%Inh” value in the assay with GRK7 stood at 0%; in the assay on GSK3A, 12%; in the assay on GSK3B, 0%; in the assay with HASPIN, 50%; in the assay with HCK it was 8%; in the assay with HIPK1 it was 17%. For the same molecule, the “%Inh” value in the assay on HIPK2 is reported as 0%; in the assay with HIPK3 it was 0%; in the assay with HIPK4, 9%; in the assay with HPK1 it was 0%; with HUNK, 0%; with ICK it was 0%. Besides, the “%Inh” value was 0% with IGF1R; 0% in the assay with IKK-alpha; 0% with IKK-beta; 0% in the assay on IKK-epsilon; 17% in the assay on INSRR; 0% in the assay on INSR. The “%Inh” value in the assay with IRAK1 and with IRAK3 was 0% throughout.
`Cl.Oc1ccc(-c2nc(-c3ccccc3)[nH]c2-c2ccncc2)cc1` [SB-428218]: the “%Inh” value in the assay with GRK7 was found to be 0%; in the assay with GSK3A, 11%; in the assay on GSK3B it was 0%; with HASPIN, 15%; in the assay on HCK, 0%; in the assay with HIPK1 it was 5%. Moreover, the “%Inh” value in the assay on HIPK2 is 16%; in the assay with HIPK3 it was 1%; in the assay with HIPK4, 0%; in the assay with HPK1 it was 38%; with HUNK, 42%; in the assay on ICK, 3%. Also, the “%Inh” value with IGF1R amounted to 8%; with IKK-alpha, 0%; in the assay on IKK-beta it was 0%; with IKK-epsilon, 12%; in the assay on INSRR, 0%; in the assay with INSR, 3%. Besides, the “%Inh” value was determined as 33% with IRAK1 and 0% with IRAK3.
With `O=C(Nc1ccc2c(c1)OCO2)NC1CCN(c2ccnc(Nc3ccc(F)cc3)n2)C1` (stereo not shown) [GSK1379724], the “%Inh” value with GRK7 came out at 0%; with GSK3A, 1%; in the assay with GSK3B, 16%; with HASPIN, 0%; with HCK, 0%; in the assay on HIPK1, 0%. The “%Inh” value with HIPK2 was 0%; in the assay with HIPK3, 1%; in the assay with HIPK4, 0%; with HPK1, 45%; with HUNK, 12%; in the assay on ICK, 19%. Besides, the “%Inh” value with IGF1R turned out to be 0%; in the assay on IKK-alpha, 25%; in the assay with IKK-beta, 16%; with IKK-epsilon, 0%; with INSRR, 0%; in the assay with INSR, 0%. The entries for the “%Inh” value with IRAK1 and with IRAK3 were 36% and 0%, respectively.
